Measured values: PubChem BioAssay (NCI)
This is part of a sample that, as a whole, favours compounds with a hit. Of some 83,000 tested, about 20% had one in any assay.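 Each cell line was grown in a 96-well plate and treated with one concentration of compound for 48 hours. Values below 10 were considered active.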 Unmarked numbers belong to inactive results. The source made the active and inactive calls.

The compounds below were run on U251 CNS (assay: NCI-60 one-dose screen, 48 h (100 = growth as untreated, 0 = no growth, -100 = all killed)). Conditions: 10 µM.
Description: Growth inhibition of the U251 human tumor cell line is measured as a screen for anti-cancer activity. Cells are grown in 96 well plates and exposed to the test compound for 48 hours. Compounds are tested at a single concentration, which is 10^-5 M for most compounds. The reported endpoint is percent growth (GI% or GIPRCNT), where numbers from 0 - 100% represent growth inhibition, and numbers from -100% - 0 represent cell death. For example, a value of 40 represents 60% growth inhibition. A value of 0 means no net growth occurred over the course of the experiment. A value of -40 indicates 40% of cells at the beginning of the experiment died by the end of the experiment. A value of -100 means all cells are dead at the end of the experiment.
NCI-60 Human Tumor Cell Lines Screen was performed using the standard one-dose NCI protocol, which is described in more detail at https://dtp.cancer.gov/discovery_development/nci-60/default.htm.
Compounds with GIPRCNT values below 10 were considered active. Activity score was based on GIPRCNT using the following formula: […]
Score is 0 for GIPRCNT values of 100 or above, 50 for GIPRCNT values of 0, and 100 for GIPRCNT values of -100.

First: CC(=O)N(C)c1ccc([N+](=O)[O-])cc1
Second: O=[N+]([O-])c1ccc(-c2noc(-c3cccs3)n2)cc1
The growth of the first is higher: 101% for the first, 86.5% for the second.

Going from `Cc1cc(N)c(S(=O)(=O)O)c(N)c1` to `CC(=O)c1ccc(C)c(N)c1`, the growth falls from 98.7% to 98.4%.

Compared with `COc1cc(C2NC(=O)C(C#N)=C(Nc3cccc(C)c3)S2)ccc1O` (stereo not given), `C#Cc1cccc(NC(=O)c2ccc(Cl)cc2Cl)c1` is lower in growth: 103% for the first, 91.3% for the second.

Compared with `OCc1ccc(-c2ccc(-c3ccc(CO)s3)o2)s1`, `Cc1ccc(/C=C2\SC(=S)N(c3ccc(F)cc3)C2=O)o1` is higher in growth: 15.3% for the first, 61% for the second.

Going from `CC(O)COc1ccc(-c2ccccc2)cc1` (stereo not given) to `O=[N+]([O-])c1ccc(/C=C/C=C/c2ccccc2)c(Cl)c1`, the growth falls from 99.7% to 92%.

Compared with `CCOC(=O)c1cc(/C=C/c2cccc(Cl)c2)on1`, `CCOC(=O)C1=C(C)NC(=O)NC1c1cccs1` (stereo not given) is higher in growth: 87.5% for the first, 109% for the second.

Compared with `CCCCCC(C)(CC(=O)O)CC(=O)O`, `CCCC(C)OCC(=O)O` (stereo not given) is lower in growth: 102% for the first, 93.5% for the second.

First: CC(=O)Nc1cccc(NC(C)=O)n1
Second: COC(=O)c1ccccc1N(C)C
The growth of the first is lower: 102% for the first, 112% for the second.

First: S=c1[nH]ccn1-c1ccccc1Cl
Second: O=c1[nH]n(-c2ccccc2)c(=O)cc1Cl
The growth of the first is lower: 99.2% for the first, 109% for the second.

Going from `C#CC(C(C)C)N(CCO)CCCC` (stereo not given) to `C=CC(O)CCC` (stereo not given), the growth falls from 97.7% to 92.8%.

First: N#CC1(Nc2ccc3c4c(cccc24)CC3)CCCCC1
Second: CCN(CC)CCNc1ccc(CO)c2sc3ccccc3c(=O)c12
The growth of the first is higher: 99.8% for the first, 32.4% for the second.

First: CC1(C)N=C(N)N=C(N)N1c1ccc(Cl)cc1
Second: CC1=NN(c2ccccc2)C(=O)/C1=C\N1CC(=O)NC1=S
The growth of the first is lower: 31.5% for the first, 98.3% for the second.

Compared with `CC(=O)OCC(=O)[C@@]1(O)CC[C@H]2[C@@H]3CC[C@@H]4C[C@H](O)CC[C@]4(C)[C@H]3C(=O)C[C@@]21C`, `CC1NC(=O)NC1CCCCCC(=O)O` (stereo not given) is lower in growth: 102% for the first, 94.5% for the second.

First: CCS(=O)(=O)c1cc(=O)[nH]c(=O)[nH]1
Second: Cc1cc(=O)[nH]c(NN=C2CCCC2)n1
The growth of the first is lower: 93.8% for the first, 120% for the second.

Going from `CN(C)C(=O)Oc1cccc([N+](C)(C)C)c1` to `Cc1ccncc1C(N)=O`, the growth rises from 97.9% to 98.3%.

Going from `O=C(c1ccccc1)C1CCC1` to `CC1Cc2ccccc2O1` (stereo not given), the growth rises from 76.1% to 111%.

Compared with `Cc1cc(NC(=O)CSCC(=O)O)no1`, `COc1nc(N)nc2c1ncn2C1OC(CO)CC1O` (stereo not given) is higher in growth: 101% for the first, 112% for the second.

`CCNCCCCNCCCCNCCCCNCCCCNCC` showed a growth of 95.5%.

For `Cc1cc(/C=C/c2ccc3cc(N(C)C)ccc3[n+]2C)c(C)n1-c1ccccc1`, the growth was -11.9% (active).
`COc1ccc(NC(=O)CCl)cc1` was tested, and the growth was 6.32% (active).
`CCN(CC)c1ccc2nc3ccc(=[N+](CC)CC)cc-3oc2c1` was tested, and the growth was -13.9% (active).
In the case of `COc1ccccc1NC(=O)c1cc2cc(Br)ccc2cc1O`, the growth is reported as 8.67% (active).
In the case of `CCOC(=O)c1cc(/C=C/c2ccc(Cl)cc2Cl)on1`, the growth is reported as 6.71% (active).
